In PubChem BioAssay (NCI):
This is part of a sample that, as a whole, favours compounds with a hit. Of some 83,000 tested, about 20% had one in any assay.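 Step 1: grow cells in 96-well plates. Step 2: add test compound at a single concentration. Step 3: incubate 48 h. Step 4: record percent growth.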 Activity calls are given as the source filed them. Rule for the calls: active = growth percent below 10; inactive = the rest.

Each molecule was assayed on UO-31 renal (assay: NCI-60 one-dose screen, 48 h (100 = growth as untreated, 0 = no growth, -100 = all killed)). Settings: 10 µM unless noted.

SMILES | growth
CCCCCN(CCCCC)CC(O)c1cc(C)c2ccc3cc(C(C)C)ccc3c2c1 (centres undefined) | 51.8% (inactive)
CN(Cc1ccccc1)c1nc(Cl)c(C2CC(c3ccccc3)=NN2c2ccccc2)s1 (centres undefined) | 81.5% (inactive)
COC(=O)c1ccc(NC(=O)Nc2ccc(C(=O)OC)cc2)cc1 | 96.9% (inactive)
C=C1C(=O)O[C@H]2[C@H]1CC/C(COC(=O)NCc1ccc(Cn3c(=O)sn(-c4ccc(C#N)cc4)c3=O)cc1)=C\CC[C@@]1(C)O[C@@H]21 | 75.9% (inactive)
NS(=O)(=O)c1ccc(-c2cc(-c3nnc(SCC(=O)Nc4ccc(C(=O)/C=C/c5ccc(Cl)cc5)cc4)n3-c3ccccc3)c3ccccc3n2)cc1 | 84% (inactive)
CO[C@H](C(=O)[C@@H](O)[C@@H](C)O)[C@@H]1Cc2cc3cc(O[C@H]4C[C@@H](O[C@H]5C[C@@H](O)[C@H](O)C(C)O5)[C@H](O)C(C)(O)O4)cc(O)c3c(O)c2C(=O)[C@H]1O[C@H]1C[C@@H](O[C@H]2C[C@@H](O[C@H]3C[C@@H](OC)[C@H](O)C(C)O3)[C@@H](O)C(C)O2)[C@H](O)C(C)O1 (some centres undefined) | 41.7% (inactive)
COc1ccc(/C=C(/C(=O)n2cnnn2)c2cc(OC)c(OC)c(OC)c2)cc1 | 42.4% (inactive)
COc1cccc(/C=N/NC(=O)c2ccccc2N2CCCC2)c1O | 30.4% (inactive)
CN1CCN(c2ccc(NC(=O)c3cncnc3Nc3ccc(OCc4cccc(F)c4)c(Cl)c3)cc2)CC1 | 25% (inactive)
C=C1C(=O)O[C@H]2[C@H]1CC/C(CNC(=O)c1c[nH]c3ccc(F)cc13)=C\CC[C@@]1(C)O[C@@H]21 | -79.2% (active)
Cc1ncc(C(=O)Nc2ccc(CN3CCN(C)CC3)c(C(F)(F)F)c2)cc1C#Cc1cnc(N)c2ncccc12 | -9.37% (active)
CCNC(=O)Oc1ccc(/C(=C(/CC)Cc2ccccc2)c2ccc(OCCN3CCCC3)cc2)cc1 | 83.5% (inactive)
CCOC(=O)c1ccccc1-c1c2ccc(=[N+](C)C)cc-2oc2cc(N(C)C)ccc12 | 52.1% (inactive)
O=C(Nc1ncc(Cc2ccccc2)s1)c1ccc2c(c1)OCCCO2 | 48.1% (inactive)
CCCCNc1cc(-c2cn[nH]c2-c2cc(C)cc(OC)c2)nc(-c2cccnc2)n1 | 62.3% (inactive)
C=C1CC[C@@H]2[C@](C)(COC(C)=O)[C@H](OC(C)=O)CC[C@@]2(C)[C@@H]1CC(Nc1ccc(S(=O)(=O)NC(C)=O)cc1)C1=CCOC1=O (some centres undefined) | -58.5% (active)
C/C=C(\C)C(=O)N[C@H]1C(O)C[C@]2(C)C3CC[C@@]4(C)C(CC[C@@H]4C(C)N(C)C)C3CCC2C1O (some centres undefined) | -0.798% (active)
O=C(O)COc1ccc(Cl)c(Cl)c1 | 108% (inactive)
NS(=O)(=O)c1ccc(C(=O)NN2C(=O)c3c(Br)c(Br)c(Br)c(Br)c3C2=O)cc1 | 81.7% (inactive)
CS(=O)(=O)c1ccc(NC(=O)c2ccccc2)nc1 | 99.9% (inactive)

SMILES | growth
FC(F)(F)Oc1cccc(-c2cnc3ccc(-c4ccncc4)nn23)c1 | 0.42% (active)
Cc1ccc2c(-n3nc(C#N)c(C#N)c3N)cc(=O)[nH]c2c1 | 45.2% (inactive)
CCOC(=O)c1c(C)nc2c(c1N)CC(=O)N2Cc1ccc(OC)cc1 | 33.8% (inactive)
COc1cccc(CCNc2ncnc3c2ncn3Cc2nnc3c4ccccc4c(Cl)nn23)c1 | 25.2% (inactive)
C=C1C(=O)O[C@H]2[C@H]1CC/C(COC(=O)c1ccc(C(=O)O)s1)=C\CC[C@@]1(C)O[C@@H]21 | 29% (inactive)
O=S(=O)(Nc1cc(Sc2cccc3cccnc23)c(O)c2ccccc12)c1ccccc1 | 23.7% (inactive)
CCOC(=O)c1nn(CC(O)c2ccccc2)c(NC(=O)Nc2cccc(F)c2)c1C (centres undefined) | 90.1% (inactive)
Cn1ccc(=O)nc1 | 73.4% (inactive)
CNCc1cccc2c1OCCOCCOCCNS(=O)(=O)c1ccc(cc1)-c1cnc(N)c(n1)C(=O)N2 | 77.6% (inactive)
C=C(C)[C@@H]1CC[C@]2(C(=O)N3CCN(C)CC3)CC[C@]3(C)[C@H](CC[C@@H]4[C@@]5(C)CC[C@H](OC(=O)c6ccccc6C(=O)O)C(C)(C)[C@@H]5CC[C@]43C)[C@@H]12 | 77.7% (inactive)
CCNc1ccc(-c2nc3ccccc3n3cccc23)cc1 | 51.6% (inactive)
CSc1nc(C)c([N+](=O)[O-])c(N)n1 | 98% (inactive)
O=c1cc(-c2ccccc2)[nH]c2ncc(-c3ccc(F)cc3)n12 | 69.2% (inactive)
N#Cc1cccc(C2C3=C(COC3=O)N(CCO)c3cc4c(cc32)OCO4)c1 (centres undefined) | 43.4% (inactive)
COC(=O)c1nc(-c2ccccc2)oc1S(=O)(=O)NCC(c1ccc(Cl)cc1)N1CCOCC1 (centres undefined) | 60% (inactive)
CC1(C)CC[C@]2(C(=O)N[C@H](CO)Cc3ccccc3)CC[C@]3(C)C(=CC[C@@H]4[C@@]5(C)CCCNC(C)(C)[C@@H]5CC[C@]43C)[C@@H]2C1 | 66.5% (inactive)
COc1ccc(C(=O)Cn2c(C(=O)c3ccc(OC)cc3)nc3ccccc32)cc1 | 35.4% (inactive)
COc1ccc(C2=CC(c3cc(OC)c(OC)c(OC)c3)n3ncnc3N2)cc1 (centres undefined) | 41.3% (inactive)
COc1ccc(C(=O)Cn2c(C(=O)c3ccc(Cl)cc3)nc3ccccc32)cc1 | 54.7% (inactive)
